Assay results from PubChem BioAssay.

Experiment: probe aLAP1 signal on lysate-treated microarray – cell lysate, small-molecule microarray, COS7 lysate, primary screen (AID 1124);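 further: lysate comes from COS7 cells expressing LAP1 and is applied at 0.3 µg/mL; score merges spot fluorescence near 667 nm with signal-to-noise over triplicate slides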
Settings: probe aLAP1, fluorescence, higher = more signal

SMILES | composite z-score
COC(=O)C[C@H]1O[C@@H](CCc2ccccc2)[C@@H](C)[C@@H]1[Si](C)(C)c1ccc(OC)cc1 | 0.314
CC(=CC1CCCCC1)[C@@H](NC(=O)c1cccnc1)c1ccc(-c2ccccc2)cc1 | -0.264
[N-]=[N+]=Nc1ccccc1C[C@]1(C(=O)NCC(O)CO)N=C(c2ccc(OCCCO)cc2)O[C@H]1c1ccccc1 (stereo partly specified) | 0.132
COCC(=C=CC[C@H](O)c1cccc(OCCO)c1)CCO | -0.0637
COC(=O)[C@H](Cc1ccccc1)N[C@H](/C=C/C1CC1)[C@@H](O)Cc1ccccc1 | -0.309
C=CCOC(=O)[C@H]1[C@@H]2C(=O)O[C@@H](c3ccccc3)[C@@H](c3ccccc3)N2[C@@H](c2ccc(OCCOC(=O)[C@@H]3C[C@@H]4C(=O)N5CCC[C@H]5C(=O)N4[C@@H]3c3cccc(OCCO)c3)cc2)[C@]12C(=O)Nc1ccc(I)cc12 | 0.322
COCC(=C=CC[C@@H](O)c1ccc(OCCO)cc1)C[C@@H](O)c1ccccn1 | -0.517
COc1ccc([Si](C)(C)[C@@H]2[C@@H](CCO)O[C@]3(C(=O)N(Cc4cccc(N5CCOC5=O)c4)c4ccccc43)[C@H]2C)cc1 | -0.231
[N-]=[N+]=Nc1ccccc1[C@H]1OC(c2ccc(OCCCO)cc2)=N[C@@]1(Cc1ccccc1)C(=O)N1CCOCC1 | 1.09
CN1C(=O)C2C=CC(C(O)C=Cc3ccc([N+](=O)[O-])cc3)N(Nc3ccccc3)C2C1=O (stereo unspecified) | 0.19
C#CCOc1ccc(C[C@@H](C(=O)OC)N(CC#C)[C@@H](/C=C/C2CC2)[C@H](O)Cc2ccccc2)cc1 | 0.286
